Values without a mark were called inactive. Results filed as inconclusive are left out. The source made the active and inactive calls. Unless noted, calls follow the shape of the dose curve; as a rule, active = well fitted curve in the direction sought with a large enough effect; inconclusive = small, poorly fitted or top-dose-only effect, or another doubt; inactive = no such curve, though single readings can be large; an effect the other way counts as inactive or inconclusive.
How the values were obtained:
[1] = biological target: Lysosomal acid glucosylceramidase (Homo sapiens) (UniProt P04062); test: Glucocerebrosidase-p2 (AID 348; in the data active = potency below about 10 µM; also: potency is read from the fitted curve at half-maximal effect); settings: purified GBA, blue fluorogenic substrate, 40 min
Chain of Lysosomal acid glucosylceramidase (Homo sapiens) (P04062 whole entry, looked up): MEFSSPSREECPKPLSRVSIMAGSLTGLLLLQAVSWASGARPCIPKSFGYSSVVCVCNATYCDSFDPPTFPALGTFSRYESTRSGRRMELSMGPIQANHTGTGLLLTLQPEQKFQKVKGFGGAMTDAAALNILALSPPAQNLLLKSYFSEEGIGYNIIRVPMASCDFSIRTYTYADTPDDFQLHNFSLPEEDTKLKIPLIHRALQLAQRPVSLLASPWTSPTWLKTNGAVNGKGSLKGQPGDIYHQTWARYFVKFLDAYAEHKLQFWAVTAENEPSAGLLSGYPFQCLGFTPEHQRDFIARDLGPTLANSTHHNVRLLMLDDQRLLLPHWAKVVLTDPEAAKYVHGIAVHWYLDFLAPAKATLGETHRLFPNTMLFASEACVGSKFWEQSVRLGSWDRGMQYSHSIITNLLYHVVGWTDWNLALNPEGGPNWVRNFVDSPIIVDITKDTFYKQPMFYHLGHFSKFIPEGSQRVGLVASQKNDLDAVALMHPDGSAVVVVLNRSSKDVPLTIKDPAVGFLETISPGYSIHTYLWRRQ
Method in brief: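 Normal human glucocerebrosidase (0.2 nM) with blue fluorogenic substrate (80 uM final) in citrate/phosphate pH 5.9 with 10mM sodium taurocholate, 0.01% tween-20; 40 min RT, NaOH/glycine stop; fluorescence Ex 365/Em 440; AC50 from a titration from 0.6 nM upwards.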

[2] = AP1 Signaling Pathway (AID 357; active = well fitted curve in either direction with a large enough effect, not every such curve was filed as active;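 also: ME-180 reporter cells stimulated with EGF at its EC50 level; % is scaled to controls: 0 for no effect and ±100 for the full control effect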); settings: ME-180 AP-1-bla reporter, EGF-induced, beta-lactamase ratio, 5 h; at 7.69 µM (top of the series) unless noted
Method in brief: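 Cells are seeded overnight, exposed to compound titrations and an EC50 level of EGF for 5 hours at 37 °C, then loaded with CCF4 dye for 2.5 hours. Beta-lactamase activity under the AP-1 element is read as a blue/green ratio.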

[3] = biological target: Cytochrome P450 1A2 (Homo sapiens) (UniProt P05177); test: p450-cyp1a2 (AID 410; calls by dose curve; also: potency is read from the fitted curve at half-maximal effect); settings: recombinant CYP1A2, luciferin-ME demethylation, luminescence; series mostly up to 57 µM
Chain of Cytochrome P450 1A2 (Homo sapiens) (P05177 whole entry, looked up): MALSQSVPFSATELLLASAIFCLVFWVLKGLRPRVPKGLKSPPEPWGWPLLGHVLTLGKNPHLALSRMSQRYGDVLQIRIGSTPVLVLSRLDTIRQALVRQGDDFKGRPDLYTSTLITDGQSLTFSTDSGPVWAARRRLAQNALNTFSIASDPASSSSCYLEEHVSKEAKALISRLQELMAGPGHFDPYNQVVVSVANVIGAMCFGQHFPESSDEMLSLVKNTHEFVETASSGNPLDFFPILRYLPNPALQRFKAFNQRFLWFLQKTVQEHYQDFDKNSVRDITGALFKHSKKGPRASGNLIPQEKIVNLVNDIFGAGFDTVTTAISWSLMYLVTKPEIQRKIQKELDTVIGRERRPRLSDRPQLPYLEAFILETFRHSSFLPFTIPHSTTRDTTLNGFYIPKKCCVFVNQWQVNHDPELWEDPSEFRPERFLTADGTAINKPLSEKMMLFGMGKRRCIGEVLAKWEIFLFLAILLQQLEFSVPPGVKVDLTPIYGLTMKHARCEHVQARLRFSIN
Method in brief: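 O-Demethylation of luciferin 6' methyl ether by human CYP1A2 is monitored as luciferase luminescence. Substrate sits at Km (100uM); enzyme is 20nM. Values are scaled to 57 uM furafylline as maximal inhibition.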

[4] = NFAT Signaling Pathway (AID 444; active = well fitted curve in either direction with a large enough effect, not every such curve was filed as active;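 also: carbachol stimulus at about its EC50 of 1 µM final; % is scaled to controls: 0 for no effect and ±100 for the full control effect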); settings: Jurkat NFAT-bla M1, carbachol, beta-lactamase ratio, 5 h; at 7.69 µM (top of the series) unless noted
Method in brief: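 Jurkat cells with NFAT-driven β-lactamase reporter and co-expressed M1 receptor, stimulated with carbachol (final 1 uM, ~EC50), compound titration, 5 h at 37 °C. CCF4 loaded 1 h at RT; 460/530 nm ratio gave %activity and AC50.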

[5] = Stat Signaling Pathway (AID 446; active = well fitted curve in either direction with a large enough effect, not every such curve was filed as active;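 also: ME-180 cervical cancer cells given 40 pM IL-6 alongside compound; SIE-controlled beta-lactamase reporter measured as 460/530 nm FRET emission ratio; % is scaled to controls: 0 for no effect and ±100 for the full control effect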); settings: ME-180 (cervical carcinoma) SIE beta-lactamase reporter, IL-6 stimulated, 5 h; at 7.69 µM (top of the series) unless noted
Method in brief: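 Normalization used AC90 stimulation (300 pM IL-6) and AC90 inhibition (125 nM pan-JAK inhibitor at 40 pM IL-6). The underlying signal is SIE-driven beta-lactamase in ME-180 cells after 5 h IL-6 exposure with compound.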

[6] = biological target: Glucocorticoid receptor (Homo sapiens) (UniProt P04150); test: GR-GFP Redistribution (AID 450;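 active = compounds whose dose series gives a full or clear partial fitted curve of increased nuclear translocation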; also: potency is read from the fitted curve at half-maximal effect); settings: U2OS GR-GFP nuclear translocation, laser cytometry, 2 h
Chain of Glucocorticoid receptor (Homo sapiens) (P04150 whole entry, looked up, the tested form may be a part): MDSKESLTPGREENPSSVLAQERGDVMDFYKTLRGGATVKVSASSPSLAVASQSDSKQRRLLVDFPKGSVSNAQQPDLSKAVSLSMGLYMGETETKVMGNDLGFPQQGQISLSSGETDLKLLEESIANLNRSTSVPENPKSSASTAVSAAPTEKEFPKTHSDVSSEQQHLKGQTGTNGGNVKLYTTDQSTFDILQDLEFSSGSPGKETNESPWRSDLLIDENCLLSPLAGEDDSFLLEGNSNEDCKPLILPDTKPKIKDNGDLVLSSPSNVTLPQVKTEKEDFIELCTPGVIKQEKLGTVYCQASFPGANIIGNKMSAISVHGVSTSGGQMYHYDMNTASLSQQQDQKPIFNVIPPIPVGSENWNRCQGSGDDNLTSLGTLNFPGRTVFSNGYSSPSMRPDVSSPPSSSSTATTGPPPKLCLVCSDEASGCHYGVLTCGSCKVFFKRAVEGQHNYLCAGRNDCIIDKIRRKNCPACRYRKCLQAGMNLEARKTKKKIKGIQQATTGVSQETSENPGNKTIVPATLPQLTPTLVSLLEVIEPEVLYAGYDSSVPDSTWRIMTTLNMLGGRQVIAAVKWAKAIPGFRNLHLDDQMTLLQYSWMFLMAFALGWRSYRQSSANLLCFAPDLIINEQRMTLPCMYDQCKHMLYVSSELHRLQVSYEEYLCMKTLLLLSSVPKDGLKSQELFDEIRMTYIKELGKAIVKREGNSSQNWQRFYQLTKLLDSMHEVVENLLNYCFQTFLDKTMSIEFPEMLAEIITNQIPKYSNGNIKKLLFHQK

[7] = biological target: Glucocorticoid receptor (Homo sapiens) (UniProt P04150); test: GR-EFC Redistribution (AID 451; calls by dose curve; also: potency is read from the fitted curve at half-maximal effect); settings: CHO-K1 GR-EFC translocation, beta-gal luminescence, 2 h
Method in brief: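 CHO-K1 cells expressing nuclear EA and GR-ED fragments of b-gal; compounds titrated up to 46 uM final, 2 h at 37 C. GR nuclear translocation read as complemented b-gal luminescence after 1 h RT detection.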

[8] = biological target: Mitogen-activated protein kinase 10 (Mus musculus) (UniProt Q61831); test: JNK3 AlphaScreen Assay (AID 530; active = well fitted curve in either direction with a large enough effect, not every such curve was filed as active;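 also: kinase came from lysate of stimulated human HepG2 cells; signal reports phosphorylation of biotinylated GST-cJun 1-79 at Ser73 with 10 µM ATP; % is scaled to controls: 0 for no effect and ±100 for the full control effect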); settings: JNK3 lysate, c-Jun phosphorylation; series mostly up to 57.1 µM
Method in brief: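 Activity was read by AlphaScreen after JNK3-containing HepG2 lysate (cytokine pre-activated) phosphorylated biotinylated GST-cJun with 10 uM ATP at room temperature. Phospho-Ser73 cJun antibody with Protein-A acceptor beads provided detection.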

[9] = biological target: Cytochrome P450 3A4 (Homo sapiens) (UniProt P08684); test: qHTS Assay for Inhibitors and Substrates of Cytochrome P450 3A4 (AID 884); settings: recombinant CYP3A4, Luciferin-PPXE luminescence; series mostly up to 57.1 µM; also: nearly all actives have a fitted effect of over 50% in size; also: potency is read from the fitted curve at half-maximal effect
Chain of Cytochrome P450 3A4 (Homo sapiens) (P08684 whole entry, looked up): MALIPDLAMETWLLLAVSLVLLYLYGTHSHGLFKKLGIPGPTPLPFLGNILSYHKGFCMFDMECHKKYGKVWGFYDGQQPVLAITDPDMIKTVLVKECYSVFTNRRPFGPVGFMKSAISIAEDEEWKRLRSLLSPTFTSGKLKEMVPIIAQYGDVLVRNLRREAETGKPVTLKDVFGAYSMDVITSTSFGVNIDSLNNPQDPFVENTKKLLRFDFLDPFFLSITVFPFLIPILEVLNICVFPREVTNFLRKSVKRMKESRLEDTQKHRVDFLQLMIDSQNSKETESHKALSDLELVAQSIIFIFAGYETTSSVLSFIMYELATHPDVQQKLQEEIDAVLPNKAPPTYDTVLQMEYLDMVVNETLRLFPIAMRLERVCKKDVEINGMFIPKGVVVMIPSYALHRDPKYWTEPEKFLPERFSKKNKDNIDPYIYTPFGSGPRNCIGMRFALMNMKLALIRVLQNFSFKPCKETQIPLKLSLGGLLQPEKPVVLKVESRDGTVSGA
Method in brief: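 Luminescent readout of luciferin produced by CYP3A4 (20 nM) dealkylation of Luciferin-PPXE, 25 uM (its KM). NADPH-driven reaction ran 60 min at RT after 10 min compound preincubation; data scaled to 57 uM ketoconazole as 100% inhibition.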

[10] = biological target: Cytochrome P450 3A4 (Homo sapiens) (UniProt P08684); test: qHTS Assay for Activators of Cytochrome P450 3A4 (AID 885); settings: recombinant CYP3A4, Luciferin-PPXE luminescence, 60 min; series mostly up to 57.1 µM; also: nearly all actives have a fitted effect of over 65% in size; also: potency is read from the fitted curve at half-maximal effect
Method in brief: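 Human CYP3A4 dealkylates Luciferin-PPXE to luciferin, which luciferase detection converts to light. Substrate was at its KM (25uM), buffer 200mM KPO4, reaction 60 min at RT.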

[11] = biological target: Cytochrome P450 2C19 (Homo sapiens) (UniProt P33261); test: qHTS Assay for Inhibitors and Substrates of Cytochrome P450 2C19 (AID 899); settings: recombinant CYP2C19, luciferin-H EGE luminescence; series mostly up to 57.1 µM; also: potency is read from the fitted curve at half-maximal effect; nearly all actives have a fitted effect of over 60% in size
Chain of Cytochrome P450 2C19 (Homo sapiens) (P33261 whole entry, looked up): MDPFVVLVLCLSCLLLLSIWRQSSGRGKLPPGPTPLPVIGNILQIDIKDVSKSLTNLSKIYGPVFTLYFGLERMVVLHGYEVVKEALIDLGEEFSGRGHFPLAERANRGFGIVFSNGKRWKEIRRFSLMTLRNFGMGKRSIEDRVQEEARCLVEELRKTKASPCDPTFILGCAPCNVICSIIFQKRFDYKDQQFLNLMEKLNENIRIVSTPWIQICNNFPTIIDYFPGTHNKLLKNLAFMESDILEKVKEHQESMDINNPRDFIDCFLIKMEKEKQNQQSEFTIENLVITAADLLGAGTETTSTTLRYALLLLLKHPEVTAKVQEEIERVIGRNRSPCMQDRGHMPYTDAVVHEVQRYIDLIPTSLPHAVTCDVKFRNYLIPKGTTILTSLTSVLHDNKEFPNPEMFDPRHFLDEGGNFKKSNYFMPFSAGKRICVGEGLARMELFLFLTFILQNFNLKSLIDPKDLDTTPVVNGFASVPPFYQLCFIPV
Method in brief: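 Signal comes from luciferase acting on luciferin released by CYP2C19-mediated hydroxylation of Luciferin-H EGE, 10uM (KM). Assay mix: 5nM enzyme, 50mM KPO4; 60 min at 37C with NADPH regeneration. Data normalized against 57uM ketoconazole.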

[12] = biological target: Dual specificity protein kinase CLK4 (Homo sapiens) (UniProt Q9HAZ1); test: qHTS Assay for Inhibitors of CDC-like Kinase 4 (Kinase-Glo Assay) (AID 1770); settings: recombinant Clk4, Kinase-Glo ATP depletion luminescence; series mostly up to 66.7 µM; also: nearly all actives have a fitted effect of over 65% in size; also: potency is read from the fitted curve at half-maximal effect
Chain of Dual specificity protein kinase CLK4 (Homo sapiens) (Q9HAZ1 whole entry, looked up): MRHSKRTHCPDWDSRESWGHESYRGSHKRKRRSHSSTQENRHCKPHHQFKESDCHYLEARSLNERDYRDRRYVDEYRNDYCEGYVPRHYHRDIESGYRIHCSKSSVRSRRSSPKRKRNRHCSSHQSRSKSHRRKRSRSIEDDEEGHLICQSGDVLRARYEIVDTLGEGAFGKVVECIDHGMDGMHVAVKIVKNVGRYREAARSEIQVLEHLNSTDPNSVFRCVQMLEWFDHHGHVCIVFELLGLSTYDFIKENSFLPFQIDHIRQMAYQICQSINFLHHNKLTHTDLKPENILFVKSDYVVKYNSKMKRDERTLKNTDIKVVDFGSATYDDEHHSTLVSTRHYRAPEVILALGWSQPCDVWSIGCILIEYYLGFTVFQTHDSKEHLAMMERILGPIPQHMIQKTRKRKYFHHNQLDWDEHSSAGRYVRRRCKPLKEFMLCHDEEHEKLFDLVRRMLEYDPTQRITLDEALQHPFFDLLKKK
Method in brief: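 Readout: Kinase-Glo luminescence from ATP left after a 4.5 h room-temperature reaction of 25 nM Clk4 with 100 uM RS peptide and 1 uM ATP (final). Buffer: 25 mM Tris pH 7.5, 10 mM MgCl2.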

[13] = biological target: Dual specificity protein kinase CLK4 (Homo sapiens) (UniProt Q9HAZ1); test: qHTS Assay for Inhibitors of CDC-like Kinase 4 (ADP-Glo Assay) (AID 1771); settings: recombinant CLK4, ADP-Glo luminescence; series mostly up to 80 µM; also: nearly all actives have a fitted effect of over 70% in size; also: potency is read from the fitted curve at half-maximal effect
Method in brief: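 Compounds are pin-transferred onto substrate mix (100 uM RS peptide, 1 uM ATP), then 25 nM Clk4 is added. After 1 hr at room temperature, ADP-Glo reagent runs 45 min, detection reagent 30 min, then luminescence is read.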

[14] = biological target: Dual specificity protein kinase CLK4 (Homo sapiens) (UniProt Q9HAZ1); test: qHTS Assay for Inhibitors of CDC-like Kinase 4 (ADP-FP Assay) (AID 1795); settings: Transcreener ADP fluorescence polarization; series mostly up to 50 µM; also: nearly all actives have a fitted effect of over 60% in size; also: potency is read from the fitted curve at half-maximal effect
Method in brief: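 FP readout: Orange Transcreener ADP2 tracer (4 nM) plus ADP antibody, read after 30 min at room temperature. Kinase step: 6.25 nM Clk4, 100 uM RS peptide, 1 uM ATP, pH 7.5, 1 h.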

[15] = biological target: Ubiquitin carboxyl-terminal hydrolase 1 (Homo sapiens) (UniProt O94782); test: Inhibitors of USP1/UAF1: Pilot qHTS (AID 504865); settings: purified USP1/UAF1, Ub-rhodamine cleavage fluorescence; series mostly up to 54.9 µM;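 also: rhodamine fluorescence freed from ubiquitin-rhodamine substrate followed over time; top concentration of the series differs between compounds; % is scaled to controls: 0 for no effect and ±100 for the full control effect; nearly all actives have a fitted effect of over 35% in size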
Chain of Ubiquitin carboxyl-terminal hydrolase 1 (Homo sapiens) (O94782 whole entry, looked up): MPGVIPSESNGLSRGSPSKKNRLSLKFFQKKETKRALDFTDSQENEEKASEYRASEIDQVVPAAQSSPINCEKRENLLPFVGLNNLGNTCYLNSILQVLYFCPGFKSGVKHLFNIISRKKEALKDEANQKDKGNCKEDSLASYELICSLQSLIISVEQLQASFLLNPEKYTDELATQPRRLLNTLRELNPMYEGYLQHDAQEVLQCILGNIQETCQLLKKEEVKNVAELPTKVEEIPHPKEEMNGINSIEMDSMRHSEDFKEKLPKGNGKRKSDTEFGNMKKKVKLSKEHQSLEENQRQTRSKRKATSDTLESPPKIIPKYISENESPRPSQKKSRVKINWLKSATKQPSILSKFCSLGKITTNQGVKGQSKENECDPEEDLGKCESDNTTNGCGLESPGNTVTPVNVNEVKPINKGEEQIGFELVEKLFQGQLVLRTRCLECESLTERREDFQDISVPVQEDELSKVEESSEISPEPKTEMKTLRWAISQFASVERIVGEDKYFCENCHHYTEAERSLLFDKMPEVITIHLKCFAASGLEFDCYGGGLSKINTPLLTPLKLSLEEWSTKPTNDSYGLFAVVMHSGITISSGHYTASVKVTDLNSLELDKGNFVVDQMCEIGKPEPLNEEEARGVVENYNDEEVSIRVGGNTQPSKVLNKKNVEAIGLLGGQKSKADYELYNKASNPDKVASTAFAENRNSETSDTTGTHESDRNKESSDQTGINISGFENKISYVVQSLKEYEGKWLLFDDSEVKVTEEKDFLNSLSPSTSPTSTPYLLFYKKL
Method in brief: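 1nM USP1/UAF1 + cpd, 15 min RT; start w/ Ub-Rho 150nM final; kinetic FL 480/540 nm, 6 reads q60 s. Buffer 50mM HEPES pH 7.8, 0.5mM EDTA, 1mM TCEP, 0.01% Tween-20, 0.1 mg/ml BSA.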

[16] = Primary qHTS for small molecule stabilizers of the endoplasmic reticulum resident proteome: Secreted ER Calcium Modulated Protein (SERCaMP) assay (AID 1508630); settings: SH-SY5Y GLuc-SERCaMP (Gaussia luciferase released on ER calcium loss) secretion, thapsigargin, luminescence; series mostly up to 38.4 µM; also: % is scaled to controls: 0 for no effect and ±100 for the full control effect
Method in brief: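 The SH-SY5Y reporter protocol was run at 3 concentrations up to 38.3 uM (primary) or 11 concentrations (follow-up): 16 h compound, 100 nM thapsigargin for 4 h, then extracellular luciferase luminescence.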

[17] = biological target: 3',5'-cyclic-AMP phosphodiesterase 4B (Homo sapiens) (UniProt Q07343); test: qHTS Assay for Inhibitors of PDE-IV (AID 607; active = well fitted activation curve with a large enough effect in the main read-out, with a control signal flat, not every such curve was filed as active; also: % of control where 0% means no effect); settings: HEK293 ACTOne CNG channel cells, membrane potential fluorescence; series mostly up to 22.9 µM
Chain of 3',5'-cyclic-AMP phosphodiesterase 4B (Homo sapiens) (Q07343 whole entry, looked up): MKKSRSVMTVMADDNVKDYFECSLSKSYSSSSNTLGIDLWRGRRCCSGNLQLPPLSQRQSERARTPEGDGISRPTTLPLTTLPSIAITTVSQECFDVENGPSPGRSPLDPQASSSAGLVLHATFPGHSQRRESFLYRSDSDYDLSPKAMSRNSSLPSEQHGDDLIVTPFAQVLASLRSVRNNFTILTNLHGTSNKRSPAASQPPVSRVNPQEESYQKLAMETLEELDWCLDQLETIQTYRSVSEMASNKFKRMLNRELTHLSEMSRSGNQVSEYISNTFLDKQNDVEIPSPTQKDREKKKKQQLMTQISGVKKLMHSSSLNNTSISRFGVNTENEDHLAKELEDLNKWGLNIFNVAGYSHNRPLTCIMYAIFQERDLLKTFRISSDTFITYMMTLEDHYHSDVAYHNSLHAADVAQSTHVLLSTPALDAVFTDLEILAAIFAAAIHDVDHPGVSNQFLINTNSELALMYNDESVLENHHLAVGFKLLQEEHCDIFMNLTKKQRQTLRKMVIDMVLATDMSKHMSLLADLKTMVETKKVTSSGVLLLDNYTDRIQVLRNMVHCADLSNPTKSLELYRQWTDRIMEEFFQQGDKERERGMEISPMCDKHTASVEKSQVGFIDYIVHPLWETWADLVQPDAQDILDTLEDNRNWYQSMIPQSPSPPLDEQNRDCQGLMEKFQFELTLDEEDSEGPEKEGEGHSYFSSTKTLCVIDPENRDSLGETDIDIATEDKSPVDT
Method in brief: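 HEK293 ACTOne cells with CNG channel (1000/well), endogenous PDE4; membrane potential dye, compounds up to 22.9 uM final. Fluorescence Ex 535/Em 590; RO 20-1724 (100 uM final) as reference.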

[18] = biological target: Cytochrome P450 2D6 (Homo sapiens) (UniProt P10635); test: qHTS Assay for Inhibitors and Substrates of Cytochrome P450 2D6 (AID 891); settings: recombinant CYP2D6, luciferin-ME EGE luminescence; series mostly up to 57.1 µM; also: potency is read from the fitted curve at half-maximal effect; nearly all actives have a fitted effect of over 60% in size
Method in brief: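 Luminescent read-out of luciferin formed by 5 nM human CYP2D6 demethylating 30 uM Luciferin-ME EGE (Km level) over 60 min at room temperature after NADPH regeneration addition. Data normalized to full inhibition by 1.43 uM quinidine.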

Row | Structure (SMILES) | Potency [1] [µM] | activity change, negative = inhibition [2] | Potency [3] | activity change, negative = inhibition [4] | activity, negative = inhibition [5] [%] | Potency [6] [µM] | Potency [7] [µM] | Potency [8] | Potency [9] | Potency [10] | Potency [11] | Potency [12] | Potency [13] | Potency [14] | Potency [15] | outcome [16] | Potency [17] | Potency [18]
1 | Cc1ccccc1-c1cncnc1Nc1ccccc1 | > 11.4 | -10.9% | 15.8 µM (active) | -1.77% | 16 | > 46 | > 46 | inactive | 0.631 µM (active) | inactive | 3.16 µM (active) | inactive | inactive | inactive | inactive | inactive |  | 
2 | COCCn1c(=O)c(C)nc2cncnc21 | > 11.4 | -8.48% | 15.8 µM (active) | 3.43% | -7.75 | > 9.22 | > 46 | inactive |  | inactive |  | inactive | inactive | inactive | inactive | inactive | inactive | 
3 | CN1CCN(c2ncc3ncc(=O)n(CCc4ccccc4)c3n2)CC1 | > 11.4 | -5.68% | 3.98 µM (active) | -2.1% | 9.6 | > 9.22 | > 46 | inactive |  | inactive | 6.31 µM (active) | 25.1 µM (active) | 15.8 µM (active) | inactive | inactive | inactive | inactive | 
4 | CS(=O)(=O)Nc1cccc(-c2cncnc2NCc2cccnc2)c1 | > 11.4 | 10.9% | 15.8 µM (active) | -3.98% | -1.28 | > 46 | > 46 | inactive |  | inactive | 3.16 µM (active) | inactive | inactive | inactive | inactive | inactive | inactive | 
5 | O=c1c(-c2ccc(Cl)cc2)nc2cnc(N3CCOCC3)nc2n1CCc1ccccc1 | > 11.4 | 87.9% [activator] (active) | 2 µM (active) | 112% [activator] (active) |  | > 9.22 | > 46 | inactive | inactive | 15.8 µM (active) |  | inactive | inactive | inactive | inactive | inactive | inactive | 
6 | N#Cc1cccc(-c2nccc(NCc3ccccc3)n2)c1 | > 11.4 | -20.8% | 0.501 µM (active) | 13.6% | -6.24 | > 46 | > 46 | inactive |  | inactive |  | 14.1 µM (active) | 14.1 µM (active) | 15.8 µM (active) |  | inactive |  | 7.94 µM (active)

Reference: PubChem BioAssay (NCATS)
